Compound activity (PubChem)
This is a sample that favours compounds with a hit; in the whole collection about 4.8% have one here.
AI-2 QS mod: modulates the Vibrio harveyi AI-2 quorum sensing system | Vibrio harveyi JMH597 AI-2 luminescence/OD600 ratio, 9 h; hits give low values; strain lacks LuxN and CqsS sensors; 0 = neutral-control median | activity change, % at 7.5 µM | 300,000 tested, 0.4% active | AID 2094; in the data active means activity change below about -75%, passing the limit was not always enough;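 further: luminescence divided by OD600 gain over 9 h not by final OD600 alone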
Mot1-301 SUMO: SUMOylation pathway inhibition by Mot1-301 growth rescue. growth rescue, % at 18.8 µM. S. cerevisiae Mot1-301 growth rescue, ATP luminescence, 38.5C; percent above DMSO median, 100 means doubled. 320,000 tested, 1% active. AID 2716;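 active means every valid replicate shows activation above 250% relative to neutral control wells; inactive means the rest, any valid replicate at or below 250%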
ALR H2O2 inh: human ALR oxidase inhibition via reduced H2O2; purified ALR, DTT oxidation, H2O2 HRP-luminol luminescence; inhibition, % (test concentration not listed); AID 485317; P55789; 290,000 tested, 3.8% active;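 active means mean replicate inhibition above about 79%, with every replicate also reaching it, limit read from the data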
Target sequence (P55789 whole entry, looked up): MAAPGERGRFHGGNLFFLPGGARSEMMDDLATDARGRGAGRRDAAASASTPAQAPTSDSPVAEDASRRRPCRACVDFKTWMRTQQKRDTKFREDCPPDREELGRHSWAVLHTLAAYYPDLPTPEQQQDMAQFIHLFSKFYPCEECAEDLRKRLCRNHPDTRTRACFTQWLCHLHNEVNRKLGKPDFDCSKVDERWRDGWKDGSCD
HIF activator: HIF pathway transcriptional activation. U2OS HRE-luciferase reporter, luminescence; normalized: DMSO 0%, desferrioxamine 100%. 300,000 tested, 0.32% active. activation, % at 7.5 µM (by protocol);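 active means mean activation of at least 10% of the iron chelator positive control signal, with at least half of replicates also reaching 10%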
Each line names hits and unclear results; the compound was inactive in the other large screens.

Cc1nc(SCc2ccc(Cl)cc2)ncc1C(=O)O	none
CCCCn1c(N)c(N(CC)C(=O)c2c(C)noc2C)c(=O)[nH]c1=O	none (no result: AI-2 QS mod, HIF activator)
O=C(OCc1cc(=O)n2ccsc2n1)c1ccccc1NCCO	none (no result: AI-2 QS mod, HIF activator)
O=C(O)c1ccc(O)c(O)c1	ALR H2O2 inh 98
CC1(C)CC(=O)C2=C(C1)Nc1cc3c(cc1C2c1ccc(F)cc1)OCO3 (stereo unspecified)	ALR H2O2 inh 98
Cc1cccc(CSc2nc3ccccc3c(=O)n2C)c1	none (no result: AI-2 QS mod, HIF activator)
Nc1nc(-c2cc3c(cc2Cl)OCCO3)cs1	ALR H2O2 inh 99
O=C(Cc1cccs1)NNC(=S)NC(=O)c1ccccc1	AI-2 QS mod inconclusive, ALR H2O2 inh 98.2
O=C(Cc1ccccc1)N1CCN=C1SCc1ccc([N+](=O)[O-])cc1	none (no result: ALR H2O2 inh)
Nc1c(Cl)ncnc1N/N=C/c1cccc(O)c1	ALR H2O2 inh 97
O=C(NCCc1ccc(Cl)cc1)c1cccc(NC2=NC3CS(=O)(=O)CC3S2)c1 (stereo unspecified)	none
CCOC(=O)N/N=C/c1cc(OC)c(O)c(OC)c1	ALR H2O2 inh 99
Cc1c(CC(=O)N[C@H](C(=O)O)C(C)C)c(=O)oc2cc3c(cc12)CCC(C)(C)O3	none
Cc1ccc(-c2nc(CSc3nc4ccccc4c(=O)n3C)cs2)cc1	ALR H2O2 inh 98
CC(C)(C)C(=O)Nc1ccc(/C=C/C(=O)c2ccco2)cc1	none
Cc1cc(=O)nc2c3ccccc3n(C(C)C(=O)NCCN3CCOCC3)n12 (stereo unspecified)	none
CC1CCN(C(=O)N2c3ccccc3Sc3ccccc32)CC1	ALR H2O2 inh 88.6
Cc1ccccc1-c1nnn(CC(=O)N(C)CC(=O)Nc2ccccc2C(F)(F)F)n1	none
O=C1CN(S(=O)(=O)c2cccc(C(=O)O)c2)c2ccccc2N1	none
Cc1ccc(N/N=C(\C#N)C(=N)N2CCOCC2)cc1	ALR H2O2 inh 98
Cc1ccc(-c2nc(CN3CCN(C(=O)C4CCCO4)CC3)cs2)cc1 (stereo unspecified)	ALR H2O2 inh 99
Cc1cccc(NC(=O)/C(C#N)=C/c2cccc([N+](=O)[O-])c2)n1	Mot1-301 SUMO 483.2
CCOC(=O)CN1CCc2c(C)nc3c(-c4ccc(OC)c(OC)c4)cnn3c21	ALR H2O2 inh 84
Cc1cccc(/C=N/n2c(-c3ccco3)n[nH]c2=S)c1	ALR H2O2 inh 97
CCCc1nc(SCC(=O)NC2CCCC2)c2ccccc2n1	none (no result: ALR H2O2 inh)
O=C(NC(=S)Nc1ccccc1Br)C1CC1	AI-2 QS mod -77
Cc1c(O)nc(SCC(=O)Nc2cccc(C(F)(F)F)c2)n(-c2ccccc2)c1=O	ALR H2O2 inh 99
O=S(=O)(c1ccc(Cl)cc1)N1CCN=C1SCc1cccnc1	ALR H2O2 inh 97
O=C(NC(=S)NNC(=O)c1cccs1)c1ccc(Br)o1	AI-2 QS mod -88.2, ALR H2O2 inh 98.7
COc1ccc(CC(NC(C)=O)C(=O)NC2CCN(C(=O)c3cccc(Cl)c3)CC2)cc1OC (stereo unspecified)	HIF activator 127.3 (no result: Mot1-301 SUMO, ALR H2O2 inh)
Cc1ccc(NCC(O)C(O)C(O)CO)cc1C (stereo unspecified)	none
COC(=O)N/N=C/c1cc(N=Nc2ccccc2)ccc1O	none
O=C(O)c1cc(-c2ccccc2)c(N2CCOCC2)s1	ALR H2O2 inh 99
O=C(Cc1c(F)cccc1Cl)NNC(=O)c1ccc(Br)s1	none (no result: AI-2 QS mod, HIF activator)
Clc1ccccc1/C=C/c1nc(-c2cccnc2)no1	none
